# High-throughput results from PubChem.
# LANA DNA inh: blocks KSHV LANA C-terminal domain binding to DNA; inhibition, % at 9 µM; 340,000 compounds, 0.078% hits; MBP-C-LANA/FAM-LBS DNA binding, fluorescence polarization; AID 504423;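 active = highest replicate inhibition at or above 60% at 9 µM, even if other replicates fall short; inactive = all replicates below 60% inhibition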;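 also: 0% = neutral control wells and 100% = 4 µM acridine orange control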
# Keap1-Nrf2 PPI: disrupts human Keap1 binding to Nrf2 peptide | 340,000 compounds, 0.15% hits | Keap1 Kelch-Nrf2 peptide fluorescence polarization, 1536-well | Q14145 | inhibition, % at 9.4 µM; in the data active = inhibition above about 12%;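 also: human Keap1 Kelch domain with fluorescein labeled Nrf2 9mer peptide probe; 0% = neutral control wells and 100% = peptide positive control; higher means more block of Keap1 binding to Nrf2 peptide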
# eLon inh: E. coli protease La inhibition | AID 602123 | purified E. coli Lon protease, fluorescence polarization | P0A9M0 | inhibition, % at 7.94 µM | 360,000 compounds, 0.42% hits; in the data active = inhibition above about 13%, passing the limit was not always enough;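 also: 0% = enzyme with probe and DMSO and 100% = no enzyme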
# RTF Ca sens inh: cardiac RTF calcium desensitization | P19429+P45379 | IANBD-labeled cardiac RTF, Ca2+ fluorescence | inhibition, % at 7.15 µM | 340,000 compounds, 0.12% hits;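 active = inhibition above the mean inhibition of all tested compounds plus 3 SD, cut at about 17% in these data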;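 also: assay run at fixed EC70 calcium of 1.6 mM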
# RTF Ca sens act: cardiac RTF calcium sensitization | 340,000 compounds, 0.24% hits | IANBD-labeled TnC RTF fluorescence at EC20 calcium; 0% EC20 calcium, 100% full calcium | activation, % at 7.2 µM | P19429+P45379;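 active = activation above the mean over all tested compounds plus 3 SD, cut at about 30% in these data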;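 also: rise in fluorescence read as greater calcium sensitivity of cardiac thin filaments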
# EBV gp42 block: inhibitors of Epstein-Barr virus glycoprotein 42; 220,000 compounds, 0.42% hits; inhibition, % (tested at 21.74 µM); Fluorescence polarization binding assay, mP read-out; in the data active = inhibition above about 50%
# The depositor's hits bear a star; i = inactive; . = no result shown; + = active, no number. The list is not random: actives were taken first. Their share in the collection is about 0.98%.
SMILES,LANA DNA inh,Keap1-Nrf2 PPI,eLon inh,RTF Ca sens inh,RTF Ca sens act,EBV gp42 block
O=[N+]([O-])c1ccc(-c2cn3nc(-c4ccccc4)c(-c4ccccc4)nc3n2)cc1,.,.,-22,.,.,111*
Nc1ccc(N)c(C(=O)O)c1,110*,7,43*,8,-19,108*
COc1cccc(Nc2ccccc2C(=O)O)c1,0,0,6,-4,1,-8
Cc1cc(NC(=O)Cc2cccs2)no1,2,1,-9,0,-12,71*
COc1ccc(Br)cc1/C=C(\C(=O)O)c1ccc(S(=O)(=O)N2CCCCC2)s1,-1,1,-5,-3,-6,.
COc1cc(/C=C(\C#N)c2nc3ccccc3[nH]2)cc(OC)c1O,-40,-52,i,-46,32*,-173
CCOC(=O)CNC(=O)c1c(C)nn(C)c1Cl,-1,-2,-1,5,0,-13
Cc1cc2nc(NCCCO)n(CC(=O)c3cc(C(C)(C)C)c(O)c(C(C)(C)C)c3)c2cc1C,2,0,1,5,-1,.
CCN(CC)c1ccc(/C=C(/C#N)C(=O)NCc2ccccc2)o1,-14,-147,i,-108,111*,-353
COc1ccc(OC)c2cc3ccccc3cc12,39,25*,43,-19,9,.
COc1cccc(NC(=S)N(CCc2c(C)[nH]c3ccc(C)cc23)Cc2cccs2)c1,0,-3,-10,-4,0,-18
CC(=O)Oc1ccc2c(c1)Oc1cc(OC(C)=O)ccc1C21OC(=O)c2ccccc21,168*,15*,.,i,+,95*
Cc1ccc(N=C2NC(=O)/C(=C/c3cn(C)c4ccccc34)S2)cc1C,1,-6,i,-44,69*,82*
CCn1cc(C(=O)N[C@H](C(=O)NCCCn2ccnc2)C(C)C)c(=O)c2cc3c(cc21)OCO3,0,3,3,-2,3,.
O=c1[nH]c(=S)[nH]c2nc(-c3ccccc3)cnc12,-2,1,-5,-6,-2,.
O=C(CN1C(=O)/C(=C/c2ccco2)SC1=S)Nc1ccc(O)c(C(=O)O)c1,101*,1,-46,3,-12,.
O=C(Nc1ccc2c(c1)OCCO2)c1cccc(Cl)c1Cl,0,-2,4,1,39*,.
COc1ccc(CCN2C(=O)COc3ccccc3C2C(=O)Nc2c(C)cccc2C)cc1OC (configuration not stated),.,.,-3,.,.,.
CCc1nn2c(=O)cc(COc3ccc(/C=C4\C(=N)N5N=C(C)SC5=NC4=O)cc3)nc2s1,2,-3,-4,-4,5,73*
Fc1ccc(C2CC(c3ccco3)=NN2c2ccccc2)cc1 (configuration not stated),0,-2,-9,7,-2,-12
OCCNc1nc(Nc2ccc(Br)cc2)nc2ccccc12,.,.,.,.,.,56*
CCOC(=O)C1C(=O)C=C(c2ccc(C)cc2)CC1c1ccccc1 (configuration not stated),-1,4,4,-9,4,9
CCN(CC)c1ccc2cc(-c3nnc(-c4ccncc4)o3)c(=O)oc2c1,-6,-101,i,-200,163*,-234
N#CC1=C(N)Oc2cc(N)ccc2C1c1cccc(F)c1 (configuration not stated),-1,-5,-20,2,3,.
CCN(CC)c1ccc(/C=C2/SC(=O)N(C(C)C)C2=O)o1,-9,-124,-172,-114,155*,-270
SMILES,LANA DNA inh,Keap1-Nrf2 PPI,eLon inh,RTF Ca sens inh,RTF Ca sens act,EBV gp42 block
CC(C(=O)N(C)C1CCS(=O)(=O)C1)N1C(=O)/C(=C/c2ccco2)SC1=S (configuration not stated),-2,-6,4,-8,-4,.
COc1ccccc1OCCNC(=O)CCNS(=O)(=O)c1ccc(C)cc1,-1,2,3,-2,8,.
CC1(C(=O)Nc2ccc(Cl)c(C(F)(F)F)c2)Cc2c(-c3ccc(C(N)=O)cc3)ccnc2O1 (configuration not stated),.,.,-7,.,.,.
COc1cc(/C=N/c2oc(-c3ccccc3)cc2C#N)ccc1O,0,-1,-8,-3,6,57*
CCn1cc(C(=O)NCc2ccccn2)c(=O)c2cc(S(=O)(=O)N3CCCCC3)ccc21,.,.,.,.,.,111*
CC(=O)OCCCNc1cc(Sc2nc3ccccc3s2)c2nonc2c1[N+](=O)[O-],6,1,-18,-6,4,78*
NC(=O)CC(NC(=O)Cc1cccc2ccccc12)c1ccc(NCc2ccc(F)cc2)c([N+](=O)[O-])c1 (configuration not stated),0,-2,-8,-14,-4,-33
